According to ChEMBL document CHEMBL1961873, “Compounds: GSK PKIS; Assays: Nanosyn kinase panel” (2012):

Legend:
[1] = target: Protein kinase C gamma type (Homo sapiens) (UniProt P05129); conditions: at 1 µM;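 note: each value is an averaged percent inhibition of the enzyme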
[2] = target: T1, Protein kinase C iota type (Homo sapiens) (UniProt P41743); conditions: at 0.1 µM
T1 sequence (whole entry): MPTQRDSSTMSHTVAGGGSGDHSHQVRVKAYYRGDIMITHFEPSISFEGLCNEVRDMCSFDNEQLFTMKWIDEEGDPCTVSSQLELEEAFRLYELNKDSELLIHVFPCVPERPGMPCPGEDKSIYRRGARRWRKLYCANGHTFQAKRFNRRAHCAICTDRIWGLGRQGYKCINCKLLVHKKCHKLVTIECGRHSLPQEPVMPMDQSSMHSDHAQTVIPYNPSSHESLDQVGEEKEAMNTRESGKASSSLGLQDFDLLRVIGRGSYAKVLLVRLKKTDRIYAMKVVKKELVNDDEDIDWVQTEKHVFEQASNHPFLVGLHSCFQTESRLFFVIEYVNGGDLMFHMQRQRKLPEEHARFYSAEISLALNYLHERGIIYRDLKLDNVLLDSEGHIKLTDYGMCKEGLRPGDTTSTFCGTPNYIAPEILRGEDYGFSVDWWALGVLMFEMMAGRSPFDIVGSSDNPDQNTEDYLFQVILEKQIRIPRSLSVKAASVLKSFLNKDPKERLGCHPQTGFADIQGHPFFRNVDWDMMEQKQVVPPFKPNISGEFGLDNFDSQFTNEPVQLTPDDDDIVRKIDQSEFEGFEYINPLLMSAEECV

[3] = target: T1, Protein kinase C iota type (Homo sapiens); conditions: at 1 µM
[4] = target: Protein kinase C theta type (Homo sapiens) (UniProt Q04759); conditions: at 0.1 µM
Chain of Protein kinase C theta type (Homo sapiens) (Q04759 whole entry, looked up): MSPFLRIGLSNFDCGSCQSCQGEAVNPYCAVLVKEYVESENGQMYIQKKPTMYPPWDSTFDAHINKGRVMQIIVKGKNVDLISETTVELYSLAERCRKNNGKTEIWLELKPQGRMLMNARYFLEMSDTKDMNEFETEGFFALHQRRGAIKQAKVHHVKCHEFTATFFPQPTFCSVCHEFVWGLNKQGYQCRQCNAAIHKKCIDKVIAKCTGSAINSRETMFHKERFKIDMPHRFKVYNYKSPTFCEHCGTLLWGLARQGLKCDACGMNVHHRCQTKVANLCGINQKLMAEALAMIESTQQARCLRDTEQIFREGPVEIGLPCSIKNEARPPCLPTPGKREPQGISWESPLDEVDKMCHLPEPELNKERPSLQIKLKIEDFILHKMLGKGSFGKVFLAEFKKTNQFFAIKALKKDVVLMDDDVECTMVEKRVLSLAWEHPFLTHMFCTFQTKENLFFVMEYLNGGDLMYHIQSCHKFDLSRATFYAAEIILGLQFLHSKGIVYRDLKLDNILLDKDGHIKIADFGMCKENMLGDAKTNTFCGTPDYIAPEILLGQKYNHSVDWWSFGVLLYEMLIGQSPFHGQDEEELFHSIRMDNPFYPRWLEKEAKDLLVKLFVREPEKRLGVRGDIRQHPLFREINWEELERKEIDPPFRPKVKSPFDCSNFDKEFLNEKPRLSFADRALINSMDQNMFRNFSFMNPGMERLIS

[5] = target: Protein kinase C theta type (Homo sapiens) (UniProt Q04759); conditions: at 1 µM
[6] = target: Protein kinase C beta type (Homo sapiens) (UniProt P05771); conditions: at 0.1 µM
Chain of Protein kinase C beta type (Homo sapiens) (P05771 2-671 limits assumed): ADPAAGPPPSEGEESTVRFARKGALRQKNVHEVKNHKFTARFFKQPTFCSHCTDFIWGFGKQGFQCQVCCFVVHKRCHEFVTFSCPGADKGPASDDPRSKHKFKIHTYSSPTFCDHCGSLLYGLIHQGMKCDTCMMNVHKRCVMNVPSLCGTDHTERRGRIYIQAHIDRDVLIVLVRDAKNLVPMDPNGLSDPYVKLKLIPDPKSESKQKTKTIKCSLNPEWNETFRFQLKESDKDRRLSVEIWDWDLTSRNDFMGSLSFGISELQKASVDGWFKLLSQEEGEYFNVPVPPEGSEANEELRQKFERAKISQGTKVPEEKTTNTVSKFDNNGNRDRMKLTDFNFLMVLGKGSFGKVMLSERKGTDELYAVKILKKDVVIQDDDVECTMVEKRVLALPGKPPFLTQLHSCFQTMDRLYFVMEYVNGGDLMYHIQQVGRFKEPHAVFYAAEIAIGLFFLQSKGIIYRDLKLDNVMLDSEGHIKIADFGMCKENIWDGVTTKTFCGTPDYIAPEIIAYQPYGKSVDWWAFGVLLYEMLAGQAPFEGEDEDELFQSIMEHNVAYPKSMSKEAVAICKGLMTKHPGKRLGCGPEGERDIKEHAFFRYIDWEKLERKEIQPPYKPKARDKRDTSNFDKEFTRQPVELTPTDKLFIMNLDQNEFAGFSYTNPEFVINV

[7] = target: Protein kinase C beta type (Homo sapiens) (UniProt P05771); conditions: at 1 µM
[8] = target: T2, Serine/threonine-protein kinase D1 (Homo sapiens) (UniProt Q15139); conditions: at 0.1 µM
T2 sequence (whole entry): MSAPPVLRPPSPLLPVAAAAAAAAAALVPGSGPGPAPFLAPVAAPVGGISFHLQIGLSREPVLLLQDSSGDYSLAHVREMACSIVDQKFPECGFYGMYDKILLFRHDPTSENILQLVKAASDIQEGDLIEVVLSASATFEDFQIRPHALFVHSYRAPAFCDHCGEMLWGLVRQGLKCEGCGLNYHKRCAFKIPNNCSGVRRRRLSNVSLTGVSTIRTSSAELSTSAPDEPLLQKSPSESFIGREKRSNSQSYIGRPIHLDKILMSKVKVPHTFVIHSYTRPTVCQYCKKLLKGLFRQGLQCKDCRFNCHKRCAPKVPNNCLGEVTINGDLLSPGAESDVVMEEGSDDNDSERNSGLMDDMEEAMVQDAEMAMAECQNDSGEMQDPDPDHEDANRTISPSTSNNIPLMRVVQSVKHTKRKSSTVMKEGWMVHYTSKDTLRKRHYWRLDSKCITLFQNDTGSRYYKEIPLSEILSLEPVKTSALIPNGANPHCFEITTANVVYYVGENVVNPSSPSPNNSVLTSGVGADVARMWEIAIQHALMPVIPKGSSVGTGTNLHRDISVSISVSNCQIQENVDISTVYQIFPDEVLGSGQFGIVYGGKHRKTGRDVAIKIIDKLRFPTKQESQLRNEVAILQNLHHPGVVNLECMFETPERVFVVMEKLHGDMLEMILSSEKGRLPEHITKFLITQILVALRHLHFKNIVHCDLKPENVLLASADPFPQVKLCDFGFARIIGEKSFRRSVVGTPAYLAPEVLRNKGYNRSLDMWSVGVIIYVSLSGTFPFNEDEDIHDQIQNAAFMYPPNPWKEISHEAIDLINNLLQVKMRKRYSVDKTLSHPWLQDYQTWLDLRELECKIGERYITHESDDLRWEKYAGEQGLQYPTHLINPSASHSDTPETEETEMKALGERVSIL

[9] = target: T2, Serine/threonine-protein kinase D1 (Homo sapiens); conditions: at 1 µM
[10] = target: T3, Serine/threonine-protein kinase D2 (Homo sapiens) (UniProt Q9BZL6); conditions: at 0.1 µM
T3 sequence (whole entry): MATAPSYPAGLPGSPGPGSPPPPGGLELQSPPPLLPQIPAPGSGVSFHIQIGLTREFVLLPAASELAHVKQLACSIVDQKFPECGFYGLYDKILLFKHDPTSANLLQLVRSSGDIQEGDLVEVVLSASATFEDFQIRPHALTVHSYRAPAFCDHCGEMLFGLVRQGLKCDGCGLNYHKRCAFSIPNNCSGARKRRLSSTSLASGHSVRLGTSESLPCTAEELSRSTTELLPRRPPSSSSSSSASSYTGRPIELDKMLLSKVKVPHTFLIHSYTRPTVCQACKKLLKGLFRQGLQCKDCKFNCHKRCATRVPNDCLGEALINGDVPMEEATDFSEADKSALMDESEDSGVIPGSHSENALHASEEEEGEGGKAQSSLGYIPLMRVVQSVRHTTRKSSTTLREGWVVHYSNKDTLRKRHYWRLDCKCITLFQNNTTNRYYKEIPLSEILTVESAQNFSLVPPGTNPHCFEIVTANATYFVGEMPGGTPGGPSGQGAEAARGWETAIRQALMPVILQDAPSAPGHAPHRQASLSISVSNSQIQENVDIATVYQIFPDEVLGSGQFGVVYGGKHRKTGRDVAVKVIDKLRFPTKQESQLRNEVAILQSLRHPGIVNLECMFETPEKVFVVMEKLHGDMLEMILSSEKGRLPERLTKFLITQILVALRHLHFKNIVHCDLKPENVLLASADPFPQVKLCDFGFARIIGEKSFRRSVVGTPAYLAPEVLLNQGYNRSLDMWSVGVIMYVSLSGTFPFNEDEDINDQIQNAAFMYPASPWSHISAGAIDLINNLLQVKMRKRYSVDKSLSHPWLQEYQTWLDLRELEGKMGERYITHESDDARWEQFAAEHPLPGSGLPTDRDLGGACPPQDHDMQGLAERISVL

[11] = target: T3, Serine/threonine-protein kinase D2 (Homo sapiens); conditions: at 1 µM
[12] = target: T4, Serine/threonine-protein kinase D3 (Homo sapiens) (UniProt O94806); conditions: at 0.1 µM
T4 sequence (whole entry): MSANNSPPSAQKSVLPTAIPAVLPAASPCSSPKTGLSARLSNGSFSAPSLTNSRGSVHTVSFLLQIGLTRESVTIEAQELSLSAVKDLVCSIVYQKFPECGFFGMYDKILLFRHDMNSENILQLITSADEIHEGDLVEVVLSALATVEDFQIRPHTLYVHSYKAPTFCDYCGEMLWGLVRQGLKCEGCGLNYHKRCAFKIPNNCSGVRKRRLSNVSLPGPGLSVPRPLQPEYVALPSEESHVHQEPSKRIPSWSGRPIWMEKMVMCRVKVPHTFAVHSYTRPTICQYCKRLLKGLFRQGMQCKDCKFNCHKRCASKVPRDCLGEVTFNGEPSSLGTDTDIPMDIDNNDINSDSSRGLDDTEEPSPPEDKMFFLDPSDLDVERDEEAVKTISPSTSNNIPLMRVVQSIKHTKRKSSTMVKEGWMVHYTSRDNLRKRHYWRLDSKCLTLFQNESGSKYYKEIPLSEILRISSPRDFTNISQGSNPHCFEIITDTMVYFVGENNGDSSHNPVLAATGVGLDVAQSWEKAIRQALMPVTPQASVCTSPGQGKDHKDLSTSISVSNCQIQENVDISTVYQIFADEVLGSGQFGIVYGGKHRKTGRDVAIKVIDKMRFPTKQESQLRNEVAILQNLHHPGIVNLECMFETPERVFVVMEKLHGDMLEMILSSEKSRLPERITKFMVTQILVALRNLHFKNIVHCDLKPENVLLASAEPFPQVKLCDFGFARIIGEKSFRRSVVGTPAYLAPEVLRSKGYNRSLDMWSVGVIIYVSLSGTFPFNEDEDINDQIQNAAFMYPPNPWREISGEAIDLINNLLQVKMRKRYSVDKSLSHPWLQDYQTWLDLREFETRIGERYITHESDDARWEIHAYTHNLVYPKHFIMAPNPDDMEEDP

[13] = target: T4, Serine/threonine-protein kinase D3 (Homo sapiens); conditions: at 1 µM
[14] = target: T5, cGMP-dependent protein kinase 1 (Homo sapiens) (UniProt Q13976); conditions: at 0.1 µM
T5 sequence (whole entry): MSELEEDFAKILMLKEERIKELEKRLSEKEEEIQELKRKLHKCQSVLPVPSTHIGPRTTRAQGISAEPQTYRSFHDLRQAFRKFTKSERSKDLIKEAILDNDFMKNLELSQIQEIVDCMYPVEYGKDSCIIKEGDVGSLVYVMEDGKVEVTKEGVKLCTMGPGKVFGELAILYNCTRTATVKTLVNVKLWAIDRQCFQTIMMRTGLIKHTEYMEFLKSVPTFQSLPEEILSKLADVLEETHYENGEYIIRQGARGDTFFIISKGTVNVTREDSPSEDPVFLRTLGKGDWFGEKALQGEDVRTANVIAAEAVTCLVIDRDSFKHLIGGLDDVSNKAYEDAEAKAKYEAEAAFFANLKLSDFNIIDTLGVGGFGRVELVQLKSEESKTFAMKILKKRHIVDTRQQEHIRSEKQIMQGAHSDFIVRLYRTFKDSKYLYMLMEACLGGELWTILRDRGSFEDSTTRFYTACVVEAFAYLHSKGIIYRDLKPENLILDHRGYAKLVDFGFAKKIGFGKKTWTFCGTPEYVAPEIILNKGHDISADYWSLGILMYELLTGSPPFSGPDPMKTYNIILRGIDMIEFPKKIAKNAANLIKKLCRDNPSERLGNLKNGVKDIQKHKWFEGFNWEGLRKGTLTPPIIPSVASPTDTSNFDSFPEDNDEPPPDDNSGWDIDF

[15] = target: T5, cGMP-dependent protein kinase 1 (Homo sapiens); conditions: at 1 µM
[16] = target: T6, cGMP-dependent protein kinase 2 (Homo sapiens) (UniProt Q13237); conditions: at 0.1 µM
T6 sequence (whole entry): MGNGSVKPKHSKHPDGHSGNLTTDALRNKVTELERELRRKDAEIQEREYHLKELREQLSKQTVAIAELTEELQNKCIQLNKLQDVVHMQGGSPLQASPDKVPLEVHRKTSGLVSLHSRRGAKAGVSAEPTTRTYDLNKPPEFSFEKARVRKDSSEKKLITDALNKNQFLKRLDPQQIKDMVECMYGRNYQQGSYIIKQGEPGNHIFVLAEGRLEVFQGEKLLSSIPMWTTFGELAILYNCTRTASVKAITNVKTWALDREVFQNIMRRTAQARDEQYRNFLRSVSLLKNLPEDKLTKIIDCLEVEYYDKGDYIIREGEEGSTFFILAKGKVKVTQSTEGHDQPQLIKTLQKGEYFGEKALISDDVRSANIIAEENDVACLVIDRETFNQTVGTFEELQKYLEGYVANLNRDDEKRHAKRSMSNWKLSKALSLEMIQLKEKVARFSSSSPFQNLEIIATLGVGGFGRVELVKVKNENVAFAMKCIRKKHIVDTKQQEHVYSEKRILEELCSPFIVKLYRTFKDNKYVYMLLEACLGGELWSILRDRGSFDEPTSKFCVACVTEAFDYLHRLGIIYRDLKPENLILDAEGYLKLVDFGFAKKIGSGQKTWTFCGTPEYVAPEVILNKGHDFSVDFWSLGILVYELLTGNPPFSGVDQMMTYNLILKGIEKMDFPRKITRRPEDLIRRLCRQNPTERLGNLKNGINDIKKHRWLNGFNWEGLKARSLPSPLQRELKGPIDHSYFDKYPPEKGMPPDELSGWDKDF

[17] = target: T6, cGMP-dependent protein kinase 2 (Homo sapiens); conditions: at 1 µM
[18] = target: T7, cAMP-dependent protein kinase catalytic subunit PRKX (Homo sapiens) (UniProt P51817); conditions: at 0.1 µM
T7 sequence (whole entry): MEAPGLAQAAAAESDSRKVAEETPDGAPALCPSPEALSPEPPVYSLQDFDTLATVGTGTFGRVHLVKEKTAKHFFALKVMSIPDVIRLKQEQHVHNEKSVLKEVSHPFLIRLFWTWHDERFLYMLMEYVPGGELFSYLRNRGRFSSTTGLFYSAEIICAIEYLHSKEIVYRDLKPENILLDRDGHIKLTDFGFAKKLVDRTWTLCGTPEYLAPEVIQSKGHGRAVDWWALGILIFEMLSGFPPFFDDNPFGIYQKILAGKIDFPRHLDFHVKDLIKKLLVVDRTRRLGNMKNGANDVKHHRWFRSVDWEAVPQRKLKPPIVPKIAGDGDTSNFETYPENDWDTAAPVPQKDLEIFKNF

[19] = target: T7, cAMP-dependent protein kinase catalytic subunit PRKX (Homo sapiens); conditions: at 1 µM
[20] = target: Rho-associated protein kinase 1 (Homo sapiens) (UniProt Q13464); conditions: at 0.1 µM;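 note: values are mean percent inhibition of ROCK1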
Chain of Rho-associated protein kinase 1 (Homo sapiens) (Q13464 2-1354 limits assumed): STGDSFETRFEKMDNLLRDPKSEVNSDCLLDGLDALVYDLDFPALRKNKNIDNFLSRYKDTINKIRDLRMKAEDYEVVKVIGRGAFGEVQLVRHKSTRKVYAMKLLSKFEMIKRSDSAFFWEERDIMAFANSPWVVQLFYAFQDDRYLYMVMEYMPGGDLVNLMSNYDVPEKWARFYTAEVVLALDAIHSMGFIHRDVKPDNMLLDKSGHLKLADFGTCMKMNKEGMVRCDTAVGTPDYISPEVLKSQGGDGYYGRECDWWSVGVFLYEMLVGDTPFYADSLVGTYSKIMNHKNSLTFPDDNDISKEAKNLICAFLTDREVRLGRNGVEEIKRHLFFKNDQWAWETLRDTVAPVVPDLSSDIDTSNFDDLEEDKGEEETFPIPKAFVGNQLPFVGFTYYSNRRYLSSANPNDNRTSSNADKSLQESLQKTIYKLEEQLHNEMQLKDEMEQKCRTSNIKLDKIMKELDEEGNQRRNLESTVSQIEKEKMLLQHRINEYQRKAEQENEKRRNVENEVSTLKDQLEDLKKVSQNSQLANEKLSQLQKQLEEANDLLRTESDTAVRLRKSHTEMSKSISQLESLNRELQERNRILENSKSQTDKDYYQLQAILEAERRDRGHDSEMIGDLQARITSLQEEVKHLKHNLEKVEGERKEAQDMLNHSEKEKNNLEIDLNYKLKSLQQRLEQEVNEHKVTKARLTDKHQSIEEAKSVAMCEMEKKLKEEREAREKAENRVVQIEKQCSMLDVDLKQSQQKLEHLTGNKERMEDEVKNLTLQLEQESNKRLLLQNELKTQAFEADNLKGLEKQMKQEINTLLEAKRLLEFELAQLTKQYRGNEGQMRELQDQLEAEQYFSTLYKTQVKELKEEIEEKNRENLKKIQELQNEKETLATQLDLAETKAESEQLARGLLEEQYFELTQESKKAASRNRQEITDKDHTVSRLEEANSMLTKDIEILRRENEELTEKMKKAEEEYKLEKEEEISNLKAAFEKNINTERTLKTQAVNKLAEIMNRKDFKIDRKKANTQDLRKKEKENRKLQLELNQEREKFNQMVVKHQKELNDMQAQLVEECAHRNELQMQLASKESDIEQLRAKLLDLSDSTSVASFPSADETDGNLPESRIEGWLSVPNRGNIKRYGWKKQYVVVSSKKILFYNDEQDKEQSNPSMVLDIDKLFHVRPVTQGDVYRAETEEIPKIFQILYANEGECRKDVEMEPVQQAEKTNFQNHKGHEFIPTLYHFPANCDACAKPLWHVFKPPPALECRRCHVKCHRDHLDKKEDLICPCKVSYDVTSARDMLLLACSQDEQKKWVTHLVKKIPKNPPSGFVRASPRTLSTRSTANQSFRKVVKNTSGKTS

| Structure (SMILES) | inhibition [1] [%] | inhibition [2] [%] | inhibition [3] [%] | inhibition [4] [%] | inhibition [5] [%] | inhibition [6] [%] | inhibition [7] [%] | inhibition [8] [%] | inhibition [9] [%] | inhibition [10] [%] | inhibition [11] [%] | inhibition [12] [%] | inhibition [13] [%] | inhibition [14] [%] | inhibition [15] [%] | inhibition [16] [%] | inhibition [17] [%] | inhibition [18] [%] | inhibition [19] [%] | inhibition [20] [%] |
| --- | --- | --- | --- | --- | --- | --- | --- | --- | --- | --- | --- | --- | --- | --- | --- | --- | --- | --- | --- | --- |
| COc1ccc2cc(-c3c(-c4ccncc4)nc(-c4ccc([S+](C)[O-])cc4C)n3C)ccc2c1 (stereo not given) | -0.38 | 0.41 | -0.63 | -1.05 | -1.26 | 0.04 | 5.01 | -0.67 | -0.16 | -0.62 | 0.1 | -0.55 | -0.05 | 0.69 | 0.56 | 0.02 | 0.21 | 0.49 | 1.21 | -0.64 |
| COc1cc(N2CCN(C(C)C)CC2)ccc1Nc1nc(Nc2ccc(F)cc2C(=O)NC[C@@H](O)CO)c2cc[nH]c2n1 | 7.34 | 2.87 | 0.36 | 3.85 | 6.2 | 1.04 | 2.5 | 1.65 | 13.4 | 3.16 | 17.5 | 3.93 | 20.7 | 7.74 | 35.1 | 2.82 | 8.2 | 2.99 | 6.02 | 1.24 |
| CCN(CC)Cc1ccc(Nc2nccc(-c3cnn4ncccc34)n2)cc1 | 7.9 | 1.27 | 2.03 | 2.37 | 4.84 | 1 | 6.38 | 36.3 | 65.6 | 28.1 | 64.4 | 30.2 | 62.6 | 3.48 | 14.9 | 3.29 | 13.7 | 2.55 | 4.27 | 2.36 |
| c1ccc(Oc2ccc(Nc3ncc(-c4ccccc4)o3)cc2)cc1 | 3.46 | 1.87 | 0.57 | 1.08 | 0.33 | 0.45 | 1.67 | 2.12 | 4.49 | 1.43 | 3.8 | 2.14 | 3.61 | 2.21 | 3.15 | 1.21 | 3.1 | 2.99 | 6.18 | 3.48 |
